{"source": "PubChem BioAssay (NCI)", "note": "The panel holds about 79,000 compounds, 15% with a hit somewhere; the sample as a whole holds those more often. Unmarked numbers belong to inactive results. Calls of active or inactive are those of the source. No stated cut-off is given here; in the data, active means growth inhibition above about 70%; inactive means the rest.", "data": [{"experiment": "NCI Yeast Anticancer Drug Screen. Data for the mec2-1 strain (AID 157)", "settings": "S. cerevisiae mec2-1 strain, at 5.0 µM (retest, dose inferred, filed as 0.5), stronger effect = higher value", "summary_of_the_method": "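Using mec2-1 yeast: add compound, measure growth, express inhibition versus vehicle-treated cultures.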", "values": [{"smiles": "COc1ccc(/C=C2\\SC(=S)N(/C=C/c3nc4ccccc4[nH]c3=O)C2=O)cc1OC", "growth inhibition": "-17%"}, {"smiles": "N#CN=Nc1cc(Cl)c(N=NC#N)cc1Cl", "growth inhibition": "12%"}, {"smiles": "Cc1ccc(S(=O)(=O)Oc2cc(Cl)c(Cl)cc2Cl)cc1", "growth inhibition": "-29%"}, {"smiles": "c1ccc2c(c1)Oc1cccc3cccc-2c13", "growth inhibition": "99% (active)"}, {"smiles": "O=C(c1ccc(Cl)cc1Cl)C(Cl)Cl", "growth inhibition": "40%"}, {"smiles": "CC(C)C1=CCC2C(=C1)CCC1C(C)(C(=O)O)CCCC21C", "note": "(stereo not given) (tested in a mixture with another compound)", "growth inhibition": "29%"}, {"smiles": "COc1cc(/C=C2\\CCc3ccccc3C2=O)cc(OC)c1OC", "growth inhibition": "-11%"}, {"smiles": "CC(=O)[O][Bi]([c]1ccccc1)[c]1ccccc1", "growth inhibition": "19%"}, {"smiles": "S=C(N/N=C/c1ccccn1)Nc1ccc(Cl)cc1", "growth inhibition": "71% (active)"}, {"smiles": "COc1cc(CC2CC(c3ccc4c(c3)OCO4)OC2=O)cc(OC)c1OC", "note": "(stereo not given)", "growth inhibition": "6%"}, {"smiles": "CNC1C(OC2C(OC3C(O)C(O)C(N=C(N)N)C(O)C3N=C(N)N)OC(C)C2(O)CO)OC(CO)C(O)C1O", "note": "(stereo not given)", "growth inhibition": "-15%"}, {"smiles": "NNC(=O)CCc1ccc2ccc3ccccc3c2c1", "growth inhibition": "-1%"}, {"smiles": "Oc1ccc2ccccc2c1C(c1ccc(Cl)cc1)c1c(O)ccc2ccccc12", "growth inhibition": "99% (active)"}, {"smiles": "CCCCN(CCCC)CCSc1ccc(Cl)cc1", "growth inhibition": "3%"}, {"smiles": "CCC(C)COC(=O)c1ccc(N=Cc2ccc(C=Nc3ccc(C(=O)OCC(C)CC)cc3)cc2)cc1", "note": "(stereo not given)", "growth inhibition": "13%"}, {"smiles": "CC1(C)C(=O)OC(n2cc(F)c(=O)[nH]c2=O)C1=O", "note": "(stereo not given)", "growth inhibition": "1%"}, {"smiles": "O=[N+]([O-])CC(SCc1ccccc1)c1ccc2c(c1)OCO2", "note": "(stereo not given)", "growth inhibition": "26%"}, {"smiles": "COc1cc2c(cc1[N+](=O)[O-])C(=O)C(Br)(Br)CCC2", "growth inhibition": "31%"}, {"smiles": "OCC1OC(OCC(O)C(O)C(O)C(/C=N/Nc2ccccc2)=N/Nc2ccccc2)C(O)C(O)C1O", "note": "(stereo not given)", "growth inhibition": "1%"}, {"smiles": "COc1ccc(N=C2C(=O)Nc3ccc(Br)cc32)cc1", "growth inhibition": "48%"}, {"smiles": "Cn1c(=O)c2ccccc2c2ccccc21", "growth inhibition": "-45%"}, {"smiles": "CC[n+]1ccc2c(C)c3[nH]c4ccc(O)cc4c3c(C)c2c1", "growth inhibition": "1%"}, {"smiles": "CC(=O)ON1C(=O)c2cccc3cccc(c23)C1=O", "growth inhibition": "-3%"}, {"smiles": "COc1ccc2ccc3ccccc3c2c1C=O", "growth inhibition": "9%"}, {"smiles": "OC1CCCc2c1cc1ccc3cccc4ccc2c1c34", "note": "(stereo not given)", "growth inhibition": "12%"}]}]}
